The values below come from PubChem BioAssay.

The source made the active and inactive calls.

The subject of test [1] is Plasmodium falciparum Sir2 (PF13_0152, Sir2A). Description: Plasmodium falciparum Sir2A binding compounds – biochemical, small-molecule microarray, 635 nm fluorescence, primary screen (AID 1098).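 Note: score merges spot fluorescence intensity with its signal-to-noise ratio.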 Conditions: fluorescence 635 nm, higher = more signal.
A short description of test [2]: probe aDKK1 binding to arrayed compounds – biochemical, biotinylated probe, 635/667 nm fluorescence, primary screen (AID 1099).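 Note: score merges 667nm spot fluorescence with signal to noise across triplicate slides.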 Conditions: small-molecule microarray, higher = more signal.
The nature of test [3]: probe aCHRDL2 binding to arrayed compounds – biochemical, biotinylated probe, 635/667 nm fluorescence, primary screen (AID 1100). Conditions: small-molecule microarray, higher = more signal.
Test [4] can be described thus: change in splice reporter luminescence, either direction, cell-based, HEK293, spliceosome inhibition project, primary screen (AID 1101).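 Note: HEK293 cells carrying a splicing-competent luciferase reporter gene; test concentration not given here.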 Conditions: HEK293 splicing luciferase reporter, 24 h, higher = more signal, called active from +8 up or from −8 down.
For test [5], the target named is Fibroblast growth factor 10 (Homo sapiens) (UniProt O15520). Description: compounds binding fibroblast growth factor 10 – biochemical, small-molecule microarray, 635 nm fluorescence, primary screen (AID 1102). To be noted: FGF10 binding, fluorescence 635 nm, higher = more signal.
Sequence of Fibroblast growth factor 10 (Homo sapiens) (O15520 whole entry, looked up): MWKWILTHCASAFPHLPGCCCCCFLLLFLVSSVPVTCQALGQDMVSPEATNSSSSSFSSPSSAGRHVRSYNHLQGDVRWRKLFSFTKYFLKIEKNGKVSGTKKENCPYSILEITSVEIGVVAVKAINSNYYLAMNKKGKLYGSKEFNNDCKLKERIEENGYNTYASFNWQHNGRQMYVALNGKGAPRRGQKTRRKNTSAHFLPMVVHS
In test [6] the test system is glycogen synthase kinase-3 (GSK3A per assay name; protocol says GSK3B). Briefly: compounds binding glycogen synthase kinase-3 – biochemical, small-molecule microarray, 635 nm fluorescence, GSK3A, primary screen (AID 1103). Note: the record names both GSK3A and GSK3B. Conditions: fluorescence 635 nm, higher = more signal.
Test [7] addresses Epidermal growth factor receptor (Homo sapiens) (UniProt P00533). Description: compounds binding epidermal growth factor receptor – biochemical, small-molecule microarray, 635 nm fluorescence, primary screen (AID 1104).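 Note: score merges 667 nm emission intensity with spot signal to noise over triplicate slides.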 Conditions: EGFR binding, higher = more signal.
Test [8] addresses Follistatin-related protein 3 (Homo sapiens) (UniProt O95633). Description: compounds binding follistatin-related protein 3 – biochemical, small-molecule microarray, 635 nm fluorescence, primary screen (AID 1105).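 Note: score merges emission near 667 nm and signal to noise per printed spot across three slides.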 To be noted: FSTL3 binding, higher = more signal.
The target of test [9] is Dickkopf-related protein 1 (Homo sapiens) (UniProt O94907). Description: small molecules binding DKK1 protein – biochemical, small-molecule microarray, 635 nm fluorescence scan, primary screen (AID 1106).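 Note: score merges emission near 667 nm with signal to noise over three replicate slides.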 To be noted: higher = more signal.
Sequence of Dickkopf-related protein 1 (Homo sapiens) (O94907 whole entry, looked up): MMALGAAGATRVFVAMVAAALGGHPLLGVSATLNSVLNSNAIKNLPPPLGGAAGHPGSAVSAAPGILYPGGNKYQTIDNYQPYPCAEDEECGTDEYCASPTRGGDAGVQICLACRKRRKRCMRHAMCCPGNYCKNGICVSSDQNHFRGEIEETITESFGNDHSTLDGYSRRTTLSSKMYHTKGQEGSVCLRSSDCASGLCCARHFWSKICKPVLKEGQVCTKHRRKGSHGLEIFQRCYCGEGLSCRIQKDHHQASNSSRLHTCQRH
Test [10] deals with Inhibin beta A chain (activin A). Description: small molecules binding activin A – biochemical, small-molecule microarray, 635 nm fluorescence scan, primary screen (AID 1107).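 Note: mouse activin A protein probed at 4.33 µg/mL on printed slides; score merges bound-protein fluorescence near 667 nm with spot signal-to-noise.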 Conditions: INHBA, higher = more signal.
The test system of test [11] is Human papillomavirus type 1a protein E7 (residues 44-93). Briefly: small molecules binding HPV E7 44-93 – biochemical, small-molecule microarray, residues 44-93, 635 nm fluorescence, primary screen (AID 1108).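 Note: E7 fragment applied at 1 µg/mL in TBST for 1 h at 4 C; score combines spot fluorescence with its signal to noise ratio.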 Conditions: fluorescence 635 nm, higher = more signal.
A short description of test [12]: hepatitis C replication reporter changes, two-sided – Huh7 cells, luciferase reporter, HCV replication inhibitor project, primary screen (AID 1109).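 Note: huh7 hepatoma cells harbouring a luciferase neomycin HCV replicon reporter; luciferase luminescence as measure of HCV replicon replication; test concentration not given here.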 Conditions: Huh7 HCV replicon luciferase reporter, 48 h; higher = more signal.
Test [13] deals with Left-right determination factor 2 (Homo sapiens) (UniProt O00292). Description: small molecules binding LEFTY2 protein – biochemical, small-molecule microarray, 635 nm fluorescence scan, primary screen (AID 1110). To be noted: higher = more signal.
Sequence of Left-right determination factor 2 (Homo sapiens) (O00292 whole entry, looked up): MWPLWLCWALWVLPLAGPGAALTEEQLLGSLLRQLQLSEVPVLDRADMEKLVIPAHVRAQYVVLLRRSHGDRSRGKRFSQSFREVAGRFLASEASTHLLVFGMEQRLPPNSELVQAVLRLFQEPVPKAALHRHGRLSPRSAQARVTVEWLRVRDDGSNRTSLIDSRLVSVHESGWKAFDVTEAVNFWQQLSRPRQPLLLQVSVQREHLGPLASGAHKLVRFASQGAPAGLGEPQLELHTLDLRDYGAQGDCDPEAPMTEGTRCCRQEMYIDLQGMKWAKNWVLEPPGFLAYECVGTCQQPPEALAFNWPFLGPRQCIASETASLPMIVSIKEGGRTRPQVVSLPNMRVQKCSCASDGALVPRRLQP
The target in test [14] is Calmodulin-1 (Homo sapiens) (UniProt P0DP23). Briefly: small molecules binding calmodulin-1 with EGTA – biochemical, small-molecule microarray, Cy5-labelled CALM1, profiling panel (AID 1111).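 Note: labelled calmodulin applied in Tris saline Tween buffer holding calcium plus EGTA and DTT.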 Conditions: Cy5-CALM1 binding fluorescence, higher = more signal.
Test [15] shares this target. Description: small molecules binding Ca-loaded calmodulin-1 – biochemical, small-molecule microarray, Cy5-labelled CALM1, plus calcium, artefact control for SMM control-protein annotation, profiling panel (AID 1112).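 Note: score merges spot fluorescence with signal to noise from triplicate slides.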 To be noted: Cy5-CALM1 binding fluorescence, higher = more signal.
Test [16] is described as follows: probe aWnt5a binding to arrayed compounds – biochemical, biotinylated probe, 635/667 nm fluorescence, primary screen (AID 1113).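 Note: score merges 667 nm fluorescence intensity with signal-to-noise per printed feature.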 Conditions: small-molecule microarray, higher = more signal.
Test [17] can be described thus: probe aShh binding to arrayed compounds – biochemical, biotinylated probe, 635/667 nm fluorescence, primary screen (AID 1114).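 Note: probe is biotin-labelled aShh protein from a stem cell growth factor screen; measures binding of labelled protein to compounds printed on the slide; score merges feature fluorescence at 667 nm with signal-to-noise.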 To be noted: small-molecule microarray, higher = more signal.
Test [18] in a line: probe aNog binding to arrayed compounds – biochemical, biotinylated probe, 635/667 nm fluorescence, primary screen (AID 1115).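 Note: probe is biotinylated aNog protein used at 0.15 µg/mL for 1 h at 4 C; z-score combines 667 nm fluorescence of each spot with its signal to noise.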 To be noted: small-molecule microarray, higher = more signal.
Test [19] deals with Torsin-1A-interacting protein 1 (Homo sapiens) (UniProt Q5JTV8). Briefly: compound microarray binding of lysate hLAP1 – cell lysate, small-molecule microarray, COS7 lysate, 635/667 nm fluorescence, primary screen (AID 1116). Conditions: 635 nm fluorescence, higher = more signal.
Sequence of Torsin-1A-interacting protein 1 (Homo sapiens) (Q5JTV8 whole entry, looked up): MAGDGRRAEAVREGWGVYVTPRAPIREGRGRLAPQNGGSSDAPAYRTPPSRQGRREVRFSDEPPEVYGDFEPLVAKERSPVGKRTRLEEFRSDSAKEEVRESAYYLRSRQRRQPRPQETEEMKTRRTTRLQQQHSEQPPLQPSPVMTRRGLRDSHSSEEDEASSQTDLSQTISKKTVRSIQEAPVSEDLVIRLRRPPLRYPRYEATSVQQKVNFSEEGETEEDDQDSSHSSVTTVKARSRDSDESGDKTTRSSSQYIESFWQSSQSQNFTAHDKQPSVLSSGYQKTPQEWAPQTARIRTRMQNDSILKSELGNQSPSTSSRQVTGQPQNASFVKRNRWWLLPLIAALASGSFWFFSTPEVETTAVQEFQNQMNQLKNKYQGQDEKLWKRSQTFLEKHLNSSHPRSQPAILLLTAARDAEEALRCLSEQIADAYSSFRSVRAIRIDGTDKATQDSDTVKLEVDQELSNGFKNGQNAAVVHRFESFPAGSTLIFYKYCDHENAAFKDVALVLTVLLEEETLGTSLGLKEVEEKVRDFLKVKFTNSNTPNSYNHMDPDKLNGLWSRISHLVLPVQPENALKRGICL
The target of test [20] is Alpha-bungarotoxin (Bungarus multicinctus) (UniProt P60615). Description: compounds binding labelled alpha-BTX control protein – biochemical, small-molecule microarray, Alexa647 label, 635/667 nm fluorescence, artefact control for SMM control protein annotation, profiling panel (AID 1117). Conditions: alpha-BTX-A647 binding fluorescence, higher = more signal.
Sequence of Alpha-bungarotoxin (Bungarus multicinctus) (P60615 whole entry, looked up): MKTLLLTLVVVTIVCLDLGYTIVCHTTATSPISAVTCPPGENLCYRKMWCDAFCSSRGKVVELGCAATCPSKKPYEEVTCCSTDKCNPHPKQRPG

Sequence of Epidermal growth factor receptor (Homo sapiens) (P00533 whole entry, looked up): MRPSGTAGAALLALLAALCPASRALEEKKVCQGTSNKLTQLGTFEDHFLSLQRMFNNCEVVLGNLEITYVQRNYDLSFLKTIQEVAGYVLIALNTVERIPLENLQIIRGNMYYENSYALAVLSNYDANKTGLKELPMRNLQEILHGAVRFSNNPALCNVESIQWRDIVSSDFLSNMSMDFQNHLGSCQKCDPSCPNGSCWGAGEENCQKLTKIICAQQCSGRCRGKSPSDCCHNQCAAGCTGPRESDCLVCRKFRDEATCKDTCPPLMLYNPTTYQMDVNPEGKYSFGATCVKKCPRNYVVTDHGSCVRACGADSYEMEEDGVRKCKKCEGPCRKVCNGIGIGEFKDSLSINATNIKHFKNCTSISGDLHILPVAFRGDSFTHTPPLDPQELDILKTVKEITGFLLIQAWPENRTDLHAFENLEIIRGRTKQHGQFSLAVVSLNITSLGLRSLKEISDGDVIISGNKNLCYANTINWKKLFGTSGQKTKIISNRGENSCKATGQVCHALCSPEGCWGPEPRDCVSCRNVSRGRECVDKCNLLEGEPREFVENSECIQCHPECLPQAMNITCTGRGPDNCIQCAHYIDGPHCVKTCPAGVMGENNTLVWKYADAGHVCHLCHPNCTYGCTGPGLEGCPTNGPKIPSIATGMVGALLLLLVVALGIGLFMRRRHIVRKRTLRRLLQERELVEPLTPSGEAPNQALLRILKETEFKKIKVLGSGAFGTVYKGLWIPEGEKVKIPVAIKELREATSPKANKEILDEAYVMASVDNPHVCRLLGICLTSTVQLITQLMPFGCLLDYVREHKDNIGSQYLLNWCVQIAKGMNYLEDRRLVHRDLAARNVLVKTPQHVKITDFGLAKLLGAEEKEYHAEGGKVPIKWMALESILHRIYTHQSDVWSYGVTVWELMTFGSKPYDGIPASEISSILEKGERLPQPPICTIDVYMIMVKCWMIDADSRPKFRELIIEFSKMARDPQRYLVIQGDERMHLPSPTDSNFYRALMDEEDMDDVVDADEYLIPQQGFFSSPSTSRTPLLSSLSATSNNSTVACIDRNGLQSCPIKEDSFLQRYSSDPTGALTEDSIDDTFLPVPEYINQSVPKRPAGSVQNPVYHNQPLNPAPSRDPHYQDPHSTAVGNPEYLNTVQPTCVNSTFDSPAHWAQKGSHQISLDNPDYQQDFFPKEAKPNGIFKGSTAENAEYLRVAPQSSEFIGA
Sequence of Follistatin-related protein 3 (Homo sapiens) (O95633 whole entry, looked up): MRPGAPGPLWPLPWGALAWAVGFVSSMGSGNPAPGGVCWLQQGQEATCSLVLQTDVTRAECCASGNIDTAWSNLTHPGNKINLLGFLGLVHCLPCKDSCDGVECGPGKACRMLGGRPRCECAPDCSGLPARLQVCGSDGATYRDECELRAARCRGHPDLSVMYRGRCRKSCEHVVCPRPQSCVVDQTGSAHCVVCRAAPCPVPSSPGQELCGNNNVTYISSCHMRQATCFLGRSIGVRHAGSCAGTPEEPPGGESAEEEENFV

As to `C=CC[C@@]1(C(=O)N2CCCCC2)N=C(c2ccc(OCCCO)cc2)O[C@@H]1c1ccccc1`, the composite z-score stood at 1.53 in test [1]; 0.833 in [2]; 0.613 in test [3]; 0.497 in test [5]; 1.29 in test [6]; 0.0106 in test [7]. Also, the composite z-score in test [8] was -0.0325; in test [9], -0.717; in test [10], 0.823; in [11], 0.305; in test [13], 0.106; in test [14] it was 0.506. Moreover, the composite z-score in [15] was -0.185; in [16], 0.141; in test [17] it was -0.0243; in test [18] it was 2.01; in test [19], 1.87; in test [20], 0.497. Moreover, the z-score in test [4] was 0.411 (inactive); in test [12], -1.91.
`CCOC(=O)C1=CC[C@@H](c2cc(Cl)ccc2Cl)N(S(=O)(=O)c2ccc(C)cc2)[C@H]1c1ccc(OC)cc1`: the composite z-score was 0.391 in test [1]; 0.987 in [2]; 1.13 in test [3]; 0.462 in [5]; -0.239 in test [6]; -0.36 in [7]. Moreover, the composite z-score in test [8] was -0.0732; in [9], -0.295; in test [10], 1.56; in [11], -0.157; in [13] it was -0.658; in test [14], 0.379. Moreover, the composite z-score was 0.379 in [15]; 0.374 in test [16]; 0.898 in test [17]; -0.412 in test [18]; 0.417 in [19]; -0.369 in test [20]. Further, the figures for the z-score in test [4] and in test [12] were -0.381 (inactive) and -2.23, respectively.
`[N-]=[N+]=Nc1ccccc1C[C@]1(C(=O)NCc2ccccc2)N=C(c2ccc(OCCCO)cc2)O[C@H]1c1ccccc1`: the composite z-score in [1] is 1.13; in test [2], 0.966; in test [3], 1.01; in test [5], 1.09; in [6], -0.235; in test [7] it was -0.269. Moreover, the composite z-score in test [8] is 0.461; in [9], -0.684; in test [10] it was 0.784; in test [11] it was 1.08; in test [13], -0.397; in test [14] it was 2.03. Besides, the composite z-score in [15] was 0.848; in test [16] it was 0.0357; in test [17], 0.28; in test [18] it was 1.85; in [19], 1.39; in [20], 1.77. Also, the z-score in [4] is 0.843 (inactive); in test [12] it was -1.58.
Turning to `Cc1ccc(S[C@]2(C(=O)NCCN3CCOCC3)CC(=O)N(Cc3ccccc3C(F)(F)F)[C@@H]2c2ccc(CO)cc2I)cc1`, the composite z-score is 1.3 in test [1]; -0.102 in test [2]; 0.93 in [3]; -0.973 in test [5]; -0.728 in test [6]; -0.842 in test [7]. Moreover, the composite z-score in test [8] was -1.13; in test [9], -1.15; in test [10] it was 0.446; in test [11] it was 0.323; in [13] it was -1.49; in test [14] it was -0.69. Besides, the composite z-score in test [15] is 0.116; in test [16] it was -0.0792; in test [17], -0.0866; in [18], 0.0331; in test [19], -0.0897; in [20], -0.529. Besides, the z-score in [4] is -1.55 (inactive); in test [12], -1.64.
For `Cc1ccc(S[C@]2(C(=O)NC3CC3)CC(=O)N(Cc3ccccc3Cl)[C@@H]2c2ccc(CO)cc2I)cc1`, the composite z-score in test [1] is 1.35; in [2] it was 0.633; in test [3], 0.873; in test [5], 1.4; in test [6], 1.27; in [7], -0.172. Moreover, the composite z-score in [8] is 0.41; in test [9], 0.122; in test [10], 1.03; in [11], 1.45; in test [13] it was -0.355; in [14], 0.156. In addition, the composite z-score in test [15] was -0.274; in test [16], 0.109; in [17] it was 0.0062; in test [18], -0.429; in test [19] it was 0.769; in test [20] it was 0.939. For the same molecule, the figures for the z-score in [4] and in [12] were -0.447 (inactive) and -1.57, respectively.
In the case of `C[C@H]1C2=C3C(CC[C@H]4C(OCc5ccc(F)cc5C(F)(F)F)OC[C@](C)([C@@H]34)N(C(=O)OC(C)(C)C)C2)C(CO)C1CO` (stereo not given in full), the composite z-score in test [1] was 0.0402; in test [2], -0.0997; in test [3], 0.984; in test [5], -0.0455; in [6], 0.875; in [7] it was -0.249. The composite z-score is 0.885 in [8]; -0.461 in test [9]; 1.09 in test [10]; 1.34 in test [11]; -0.593 in test [13]; 2.4 in [14]. In addition, the composite z-score was 0.861 in test [15]; 0.114 in test [16]; 0.255 in [17]; -0.697 in test [18]; 0.222 in test [19]; 0.671 in test [20]. The z-score in test [4] is 0.509 (inactive); in [12] it was -2.81.
